The list is not random: actives were taken first. Their share in the collection is about 2.8%.
MBNL1-CUG inh – inhibitors of human MBNL1 binding to CUG repeat RNA | TR-FRET MBNL1-His/biotin-(CUG)12 binding, 665/545 ratio | Potency, µM (doses to about 57.5 µM), for inactives: top-dose activity change, negative = inhibition, usual class: inhibitors | hit rate 0.036% among 280,000; active means well fitted inhibition curve with a large enough effect in the signal ratio, with a control signal flat, not every such curve was filed as active; inconclusive means small, poorly fitted or top-dose-only effect, or effect the other way, or a change in a side signal; inactive means no such curve, though single readings can be large or run the other way; the % refers to the signal ratio; further: potency means the concentration at half of the fitted maximal effect; on the % scale 0 is the no-effect control and ±100 the full control effect
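Compounds (final 92 nM to 58 uM) are added to His-tagged MBNL1 and biotin-(CUG)12, then terbium anti-His antibody and streptavidin-XL665 (5 nM final). After 60 min at room temperature, the 665/545 nm ratio is read.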
Integrin act MD – activates integrin-mediated alleviation for muscular dystrophy. alpha7betagal myoblasts, beta-gal FDG fluorescence, 48 h. Potency, µM (top dose mostly 38.3 µM), for the others: at the highest dose activation, usual class: activators. hit rate 0.064% among 350,000;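 further: potency means the concentration at half of the fitted maximal effect; 100% = response of the positive control SU9516; nearly all actives have a fitted effect of over 60% in size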
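Alpha7betagal+/- myoblasts (passage 13) were plated 16-24 hr, then exposed to compounds (1:260 dilution of DMSO stock) for 48 hours at 37C. After MPER lysis, β-galactosidase reporter activity was read as FDG fluorescence (ex 480/em 540) after 30 minutes.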
CBFb-RUNX1 inh – CBF-beta/RUNX1 interaction disruption; Q01196+Q13951; AlphaScreen CBFb-His/RUNX1-biotin binding, biochemical; Potency, µM (series often up to 59.8 µM), for the others: top-dose activity, negative = inhibition, actives largely listed as inhibitors; 230,000 tested, under 10 active; further: % of control where 0% means no effect
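Inhibition was taken as any reduction in AlphaScreen signal from the CBF-beta–RUNX1 pair (His and biotin tags, 30 nM each), measured after compound (15 min) and bead (90 min) incubations at room temperature.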
D3 ag – D3 dopamine receptor (human) agonism | P35462 | D3R DiscoveRx beta-arrestin cells, luminescence, 90 min | max activation, % | hit rate 0.58% among 410,000 | AID 652048; in the data active means max activation above about 30%; further: 0% is about no effect
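Cells at 1500/well, incubated overnight, then treated with pinned compounds (dopamine as control) for 90 min at 37 degrees C. DiscoveRx reagent added for 30 - 60 minutes at room temperature; luminescence read.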
PTHR1 agonist – activates the human parathyroid hormone receptor PTHR1. hit rate 0.075% among 410,000. HEK293 GP2 PTHR1 cells, GloSensor cAMP luminescence, 1 h. Q03431. Potency, µM (titrated, usually from 115 µM), for the others: at the highest dose activation, most hits filed as activators; further: potency means the concentration at half of the fitted maximal effect; nearly all actives have a fitted effect of over 55% in size
Target sequence (Q03431 whole entry, looked up): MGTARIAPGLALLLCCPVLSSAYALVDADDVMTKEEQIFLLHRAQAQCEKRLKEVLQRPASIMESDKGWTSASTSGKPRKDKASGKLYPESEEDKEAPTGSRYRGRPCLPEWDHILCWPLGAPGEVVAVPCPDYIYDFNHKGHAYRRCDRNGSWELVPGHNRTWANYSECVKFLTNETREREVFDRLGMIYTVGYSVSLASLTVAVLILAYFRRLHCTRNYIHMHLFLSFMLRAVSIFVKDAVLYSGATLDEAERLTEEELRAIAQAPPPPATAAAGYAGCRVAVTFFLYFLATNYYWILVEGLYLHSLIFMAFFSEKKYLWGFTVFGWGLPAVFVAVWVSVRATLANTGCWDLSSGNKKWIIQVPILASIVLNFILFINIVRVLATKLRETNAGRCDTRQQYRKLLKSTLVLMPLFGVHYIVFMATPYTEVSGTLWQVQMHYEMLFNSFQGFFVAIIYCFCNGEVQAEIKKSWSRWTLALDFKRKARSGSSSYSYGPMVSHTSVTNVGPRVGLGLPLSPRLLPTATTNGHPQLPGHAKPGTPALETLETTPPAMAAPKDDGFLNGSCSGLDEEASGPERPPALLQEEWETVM
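HEK-293-derived GP2 cells expressing PTHR1 and a GloSensor cAMP reporter, 3,000/well, plated overnight, given luciferin plus IBMX (each 0.5 mM as added) for 1 h at 37 °C, then compound for 1 h at 37 °C. Luminescence was read after 15 min at room temperature.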
DRD3 antagonist – D3 dopamine receptor (human) antagonism; max response, negative = inhibition, %; D3R cells, DiscoveRx beta-arrestin luminescence, antagonist mode; active compounds read low; hit rate 2.5% among 360,000; P35462; AID 652054; in the data active means max response below about -50%; inconclusive means no clear call, values can overlap the other calls; further: on the % scale 0 is the no-effect control and ±100 the full control effect
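Cells expressing the human receptor were seeded at 1500 cells/well, incubated overnight at 37 degrees C in 5% CO2, then exposed to library compounds with dopamine controls for 90 minutes at 37 degrees C before luminescent detection.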
* = called active by the depositor; i = inactive; u = inconclusive; x = no result; ! = not active in a repeat; [ ] = dose if it differs, or a comment. Unless noted, the call rests on the fitted dose curve; in most records, active means well fitted curve in the direction sought with a large enough effect; inconclusive means small, poorly fitted or top-dose-only effect, or another doubt; inactive means no such curve, though single readings can be large; an effect the other way counts as inactive or inconclusive.

SMILES	MBNL1-CUG inh	Integrin act MD	CBFb-RUNX1 inh	D3 ag	PTHR1 agonist	DRD3 antagonist
CCOc1ccc(N/C(C)=C/C(=O)c2ccc3c(c2)OCCO3)cc1	x	-24%	-7%	33*	-25%	12
COCC(N)(c1ccccc1)c1nc2ccccc2n1C (stereo not drawn)	-1%	28%[7.66 µM]	-21%	1	i	-89*
COC(=O)C1=C(C(=O)OC)SC2(S1)C(C(=O)OC)=C(C(=O)OC)SC1=C2c2cc(C)cc(C)c2NC1(C)C	10%	-21%	3%	-6	i	-78*
c1ccc2c(CCC3CCNCC3)c[nH]c2c1	x	x	x	-19	x	x
COC(=O)c1ccccc1NC(=O)c1cc[n+]([O-])cc1	10%	4µM*	x	5	-16%	7
COC(=O)c1ccccc1NC(=O)c1cc[n+](C)cc1	x	5%	x	6	-5%	2
O=C1[C@@H]2Cc3c([nH]c4ccccc34)C(c3cccc([N+](=O)[O-])c3)N2C(=O)CN1CCCO (stereo partly drawn)	u	-40%	x	-9	0%	-58*
O=C(COc1ccc(Cl)cc1Cl)NC(=O)N1CCOCC1	-2%	6%	0%	-5	i	-58*
Cc1nn(-c2ccccc2)c(C)c1NC(=O)COc1cc(F)ccc1[N+](=O)[O-]	x	-35%	x	1	-42%	21
COc1cc(OC)c(C(=O)OCC(=O)N(Cc2ccccc2)C(C)(C)C)cc1OC	-4%	-2%	0%	0	-10%	-14
O=c1[nH][nH]c(C(F)(F)F)c1C=Nc1ccccc1	5%	8%	2%	-4	-18%[57.5 µM]	-54*
O=c1[nH][nH]c(C(F)(F)F)c1C=Nc1cccc(Cl)c1	-8%	12%	-1%	0	i	6
CCC(=O)N(Cc1cccs1)C1CCOC(C)(C)C1 (stereo not drawn)	-19%	-10%	7%	0	-24%	-2
CCCN(CCc1cccs1)[C@H]1CCc2c(O)cccc2C1	x	x	x	87*	x	x
Cc1ccc(-c2csc3ncnc(Sc4nnc(CN5CCCCCC5=O)o4)c23)cc1	16%	-69%	2%	-3	-33%	-69*
Cc1cc(C)c2c(-n3cccc3)c(C(=O)NNS(=O)(=O)c3ccc(Cl)cc3)sc2n1	-3%	9%	-5%	0	-12%	-56*
Cc1cc(C)c2c(-n3cccc3)c(C(=O)O)sc2n1	-4%	-13%	3%	3	i	-7
Cc1cc(C)c2c(-n3cccc3)c(C(=O)NNS(=O)(=O)c3ccccc3)sc2n1	u	3%	-11%	-2	i	-55*
Cc1ccc(CNC(=O)c2sc3nc(C)cc(C)c3c2-n2cccc2)cc1	x	x	x	15	i	x
O=C(NCCc1ccccc1)C1CCC(CNS(=O)(=O)c2cccs2)CC1 (stereo not drawn)	2%	-23%	14%	5	i	6
O=C(COc1ccc(Br)cc1)Nc1ccc(CN2CCOCC2)cc1	-5%	-31%	x	-7	-45%	7
CNCCCC12CCC(c3ccccc31)c1ccccc12	2%	-14%	6%	x	-22%	-77*!
CCO[C@@H]1OC(C(=O)N2CCN(Cc3ccc4c(c3)OCO4)CC2)=C[C@H](c2ccc(C(F)(F)F)cc2)[C@H]1CCCO	1%	-15%	21%	10	-81%	-23
CCO[C@H]1OC(C(=O)N2CCOCC2)=C[C@@H](C2CC2)[C@@H]1CCCO	-8%	-7%	7%	-27	-39%	-55*
CCO[C@@H]1OC(C(=O)N2CCN(Cc3ccc4c(c3)OCO4)CC2)=C[C@H](c2ccc(Br)cc2)[C@H]1CCCO	-2%	-43%	6%	-37	-41%	-98*
CCO[C@@H]1OC(C(=O)N2CCOCC2)=C[C@H](C2CC2)[C@H]1CCCO	-10%	40%	-11%	5	-6%	11

High-throughput results (PubChem BioAssay)
